This is an account of results in PubChem BioAssay AID588342 (National Center for Advancing Translational Sciences (NCATS), 2011).

Among all 360,000 compounds or so, about 25,000 (6.9%) were called active. Roughly 9% stayed inconclusive and do not appear here. This is one part of a sample in which actives are shown more often than they occur. The call rests on the fitted dose curve; in most records, active means well fitted inhibition curve with a large enough effect; inconclusive means small, poorly fitted or top-dose-only effect; inactive means flat fitted curve, though single readings scatter.

The target in the experiment is Luciferin 4-monooxygenase (Photinus pyralis) (UniProt P08659). Kind of experiment: qHTS profiling assay for firefly luciferase inhibitor/activator using purifed enzyme and Km concentrations of substrates (counterscreen for miR-21 project). Further: nearly all actives have a fitted effect of over 55% in size.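 On activity change, negative = inhibition: plate controls were vehicle for no effect and reference inhibitor for full effect.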 To be noted: purified FLuc, luminescence inhibition; series mostly up to 57.5 µM; activity change, negative = inhibition: at the top concentration. An excerpt: MLPCN Grant: 1 R21 NS059478-01 (miR-21 grant) Assay Provider: NCGC NCGC Assay Overview: Firefly (Photinus pyralis) luciferase is one of the most commonly used transcriptional reporters for a number of reasons. It is considered one of the more dynamically responsive reporters -that is, responsive to changes in reporter transcription - as it requires no post-translational modifications and is enzymatically active directly after protein synthesis (Wood, 1998). Additionally, the half-life of the luciferase protein is short relative to other reporter-gene products (Wood, 1995). Whereas reporters with long half-lives potentially allow for increased signal due to accumulation of reporter-gene product, once accumulated in the cell, dynamic changes in reporter-gene expression may be difficult to detect(Fan and Wood, 2007; Almond et al., 2004). It has been shown that wild-type P. pyralis luciferase has a half-life of approximately […] hours in mammalian cells (Thompson et al., 1991). Firefly luciferase reporter-gene assays are also generally considered one of the most sensitive assay types (Wood, 1995; Wood, 1998). Although light produced in a bioluminescence reaction is of lower intensity than that produced during fluorescence emission, this is offset by little to no background light inherent to luminescent assays. Thus the luciferase reporter can be expressed at much lower levels than fluorescent proteins while still providing robust signal. # However, it was initially observed, in 1991, by Thompson et al., that compounds that resemble the substrates of firefly luciferase (FLuc) can act as competitive inhibitors of the enzyme, and that these compounds, upon interaction with luciferase in the cell, can actually stabilize the protein and increase its half-life. Accumulated intracellular FLuc protein can be measured as an increase in luminescence signal, upon addition of detection reagents (which contain high concentrations of FLuc substrates) commonly used in high-throughput screening. In cell-based reporter gene assays that use FLuc as the reporter gene to quantitate the potential influence of a given compound against the target biology, this apparent increase in luminescence can mistakenly be interpreted as identification of a compound that is active against the target of interest. This is the case for the miR-21 FLuc reporter gene assay used to identify inhibitors of the miR-21 pathway (PubChem AID 2289) - compounds of interest will inhibit miR-21 biogenesis/expression or activity, and are identified by causing an increase in luminescence, due to increased FLuc translation. However, FLuc inhibitory compounds that stabilize the FLuc protein will give an identical read-out, making it difficult to distinguish compounds that are active against the target from those active against FLuc. Previous profiling work to determine the prevalence of compounds that affect FLuc enzymatic activity (PubChem AID 411) identified that ~3% of the MLSMR library (then at ~72K) inhibited FLuc. […] Since the MLSMR had grown to ~350K compounds, and since it was expected that a significant percentage of compounds found active in the miR-21 FLuc assay would be FLuc inhibitors, the library was screened for activity against FLuc using a biochemical assay of purified FLuc and KM concentrations of FLuc substrates (D-luciferin and ATP).
Luciferin 4-monooxygenase (Photinus pyralis), sequence (P08659 whole entry, looked up): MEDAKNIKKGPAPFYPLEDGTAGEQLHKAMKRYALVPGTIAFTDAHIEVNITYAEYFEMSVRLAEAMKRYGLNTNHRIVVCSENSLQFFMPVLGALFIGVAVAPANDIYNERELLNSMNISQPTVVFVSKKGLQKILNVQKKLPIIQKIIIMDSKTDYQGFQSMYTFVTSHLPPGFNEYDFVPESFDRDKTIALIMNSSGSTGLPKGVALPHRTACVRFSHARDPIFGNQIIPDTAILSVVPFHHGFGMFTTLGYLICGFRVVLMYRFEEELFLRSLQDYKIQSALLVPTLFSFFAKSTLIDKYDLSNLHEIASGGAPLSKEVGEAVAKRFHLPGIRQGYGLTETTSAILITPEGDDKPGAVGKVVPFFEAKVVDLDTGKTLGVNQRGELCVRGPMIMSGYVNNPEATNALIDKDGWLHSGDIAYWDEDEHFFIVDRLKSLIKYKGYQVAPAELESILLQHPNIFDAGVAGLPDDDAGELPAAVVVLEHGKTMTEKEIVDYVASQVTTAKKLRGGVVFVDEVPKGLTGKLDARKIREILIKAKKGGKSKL
NCGC Assay Protocol Summary: Reagents: 50mM Tris acetate, pH 7.5; 10mM Mg acetate; 10uM D-luciferin (Sigma #L9504); 10uM ATP; 0.01% Tween-20; 0.05% BSA; 10nM P. pyralis luciferase (Sigma #L9506) Control compounds used were two known firefly luciferase inhibitors (compounds (2) and (5) in Auld et al., 2010), and DMSO. […]
Background: In qHTS, concentration-response curves come from the screen itself.
In the case of `CCOC(=O)c1oc2ccccc2c1NC(=O)c1cccs1`, the “activity change, negative = inhibition” value is 13.2% (inactive).
Consider `CC(=O)c1sc(N/N=C\c2ccc(C)cc2)nc1C`, for which the Potency is 2.39 µM (active).
Turning to `O=C(CSCc1cnn(-c2ccccc2)c1-n1cccc1)NCc1ccccc1Br`, the “activity change, negative = inhibition” value was 0.796% (inactive).
Regarding `N#Cc1nc(Cc2cccc3ccccc23)oc1NCc1ccc2c(c1)OCO2`, the “activity change, negative = inhibition” value was 5.05% (inactive).
In the case of `Cc1ccc(CCNC(=O)Cn2c(-c3cccs3)cc3cc(F)ccc32)cc1`, the “activity change, negative = inhibition” value is -1.98% (inactive).
Turning to `O=C(CSc1nc2ccccc2o1)N/N=C/c1ccccc1C(=O)O`, the “activity change, negative = inhibition” value is -4.26% (inactive).
In the case of `CC(=O)c1ccc(N2CCN(C3C(=O)c4ccccc4N3C(C)=O)CC2)cc1` (stereo not given), the “activity change, negative = inhibition” value was -11.4% (inactive).
Same read-out and setting: the value for `O=C(Oc1ccc(-c2nnco2)cc1)c1ccc(F)c(S(=O)(=O)N2CCOCC2)c1` was 4.2% (inactive).
As for `COC(=O)C1=C(C(=O)c2ccc(C)cc2)C(c2ccccc2)n2nnnc2N1` (stereo not given), the “activity change, negative = inhibition” value is -5.96% (inactive).
In the case of `CC(=O)Nc1ccc(/C=C/C(=O)c2ccccc2)cc1`, the Potency is 1.35 µM (active).
`COc1ccc(S(=O)(=O)c2c(Nc3cccc(Cl)c3)sc(C(=O)c3ccccc3)c2N)cc1`: the “activity change, negative = inhibition” value was 0.0899% (inactive).
The same measure, in the same setting: the value for `COc1ccc(OC)c(NC(=O)c2sc3nc(C)cc(C)c3c2N)c1` was -0.687% (inactive); that for `CC(O)c1nc2ccccc2n1Cc1ccc([N+](=O)[O-])cc1` (stereo not given) was -2.35% (inactive).
For the compound `O=C(COC(=O)c1c2c(nc3ccccc13)CCCC2)c1ccc(Br)s1`, the Potency is 15.1 µM (active).
Consider `CCOC(=O)Cn1c(=O)n(Cc2ccc(OC)cc2)c(=O)c2cccnc21`, for which the Potency entry was “inactive”.
As for `O=C(CSC(=S)N1CCOCC1)c1cc(Br)cc(Br)c1O`, the “activity change, negative = inhibition” value is -14.9% (inactive).
On to `O=C(O)CCC(=O)Nc1ccc(OCC2CCCO2)cc1` (stereo not given), for which the “activity change, negative = inhibition” value is -11.2% (inactive).
`CCS(=O)(=O)N1CCc2cc(C(=O)NCc3ccc(OC)cc3)ccc21`: the “activity change, negative = inhibition” value was 5.07% (inactive).
For the compound `O=C(CSc1nnc(-c2ccccc2F)o1)Nc1cccc(C(F)(F)F)c1`, the “activity change, negative = inhibition” value was -12.9% (inactive).
Take `Cc1ccc(C(=O)N/C(=C/C=C/c2ccccc2)C(=O)NCc2ccco2)cc1`: the “activity change, negative = inhibition” value was -6.44% (inactive).
On the same count and under the same terms, the value for `O=C(OCc1ccc(Br)cc1)c1cccc(-c2nnc(-c3ccccc3)o2)c1` was -4.27% (inactive); that for `CCC1CCCCN1Cc1c(O)ccc2c(=O)c(Oc3ccccc3Cl)c(C(F)(F)F)oc12` (stereo not given) was 1.49% (inactive).
The same measure, in the same setting: the value for `CCCc1cc(C(=O)Nc2ccc(C(=O)OC)cc2)cs1` was -14.7% (inactive).
For `CC(C)Cn1c(=O)c2ccccc2n2c(CCC(=O)N3CCN(c4cccc(Cl)c4)CC3)nnc12`, the “activity change, negative = inhibition” value is 4.18% (inactive).
For the compound `O=C(O)c1cccc(NC(=O)c2cc(-c3cccc(Cl)c3)nc3ccccc23)c1`, the Potency was 16.9 µM (active).
In the case of `CC(NC(=O)C(=O)N/N=C/c1ccc(Cl)cc1)c1ccccc1` (stereo not given), the “activity change, negative = inhibition” value was -1.64% (inactive).
`CC(=O)c1sc(N2C(=O)c3oc4ccccc4c(=O)c3C2c2ccc(C)cc2)nc1C` (stereo not given): the “activity change, negative = inhibition” value is 4.04% (inactive).
Take `CCOc1ccc(NC(=O)Nc2cc(C)ccc2OC)cc1`: the Potency was 2.69 µM (active).
As for `O=C(c1[nH]ncc1-c1ccc(Cl)cc1)C1CO1` (stereo not given), the “activity change, negative = inhibition” value was -11.5% (inactive).
Turning to `CC1CCN(C2=NC(=O)/C(=C/c3ccc(O)cc3)S2)CC1`, the Potency was 10.7 µM (active).
For `CCOc1ccc(NC(=S)N2CCC(NC(=O)c3ccccc3)CC2)cc1`, the “activity change, negative = inhibition” value is 0.225% (inactive).
Consider `COc1ccccc1-c1nn(Cc2ccccc2)cc1C(=O)N1CCN(c2ncccn2)CC1`, for which the “activity change, negative = inhibition” value was 1.51% (inactive).
On to `Cc1ccc(Cl)cc1N(C)C(=O)Cn1nc(Cc2cccnc2)c2ccccc2c1=O`, for which the “activity change, negative = inhibition” value was -1.43% (inactive).
With `Cc1ccc(-c2cn(S(=O)(=O)c3cccc([N+](=O)[O-])c3)nc2N)cc1`, the “activity change, negative = inhibition” value was 0.0034% (inactive).
Regarding `CCOc1ccc(C(=O)Nc2cccc(-c3ccc4nncn4n3)c2)cc1`, the Potency was 8.49 µM (active).
On to `O=C(NNC(=O)c1cccnc1)Nc1ccccc1`, for which the “activity change, negative = inhibition” value was -4.89% (inactive).
As for `CCc1ccc(NC(=O)C2CCCN2S(=O)(=O)c2ccc3nc(-c4ccccc4)[nH]c3c2)cc1` (stereo not given), the “activity change, negative = inhibition” value was -18.6% (inactive).
For the compound `Cc1cc(=O)oc2cc(NC(=O)C(C)Oc3ccccc3)ccc12` (stereo not given), the “activity change, negative = inhibition” value was -4.58% (inactive).
As for `CC(=O)c1cccc(NC(=O)CSc2nc3c(c(=O)[nH]2)CCC3)c1`, the “activity change, negative = inhibition” value was -13.1% (inactive).
For the compound `COc1ccc(NC(=O)c2sccc2SCC#N)cc1`, the Potency was 13.5 µM (active).
Regarding `COc1cc(C(=O)OC2CCOC2=O)c([N+](=O)[O-])cc1OC` (stereo not given), the “activity change, negative = inhibition” value was 0.894% (inactive).
Take `Cc1cccc(NC(=S)NC(=O)c2ccc(Br)o2)c1`: the Potency is 19 µM (active).
Take `COC(=O)Cc1cc(=O)n(-c2nc3ccccc3s2)[nH]1`: the Potency is 16.9 µM (active).
Consider `Nc1cccc(CCc2nc3ccccc3[nH]2)c1`, for which the “activity change, negative = inhibition” value is -21.6% (inactive).
Regarding `O=C1CC2(CCN(C(=O)COc3ccc(F)cc3)CC2)Oc2ccccc21`, the “activity change, negative = inhibition” value was -0.972% (inactive).
Regarding `CC1=C(C(=O)OCc2ccccc2)C(c2ccc(C(F)(F)F)cc2)NC(=O)N1CCCCCC(=O)O` (stereo not given), the “activity change, negative = inhibition” value was -18% (inactive).
`CCOc1ccc(N2CC(C)Cn3c2nc2c3c(=O)n(Cc3c(F)cccc3Cl)c(=O)n2C)cc1` (stereo not given): the “activity change, negative = inhibition” value was -2.6% (inactive).
Consider `CC1CCCC(NC(=O)c2cc(-c3ccncc3)nc3ccccc23)C1C` (stereo not given), for which the “activity change, negative = inhibition” value is 0.447% (inactive).
Regarding `COc1ccc(/C=C/CN2CCN(Cc3ccc(C)cc3)C(CCO)C2)cc1` (stereo not given), the “activity change, negative = inhibition” value is -3.37% (inactive).
As to `Cc1ccc(-c2nc3cccc(C)n3c2Nc2ccc3c(c2)OCCO3)cc1`, the “activity change, negative = inhibition” value was -10.8% (inactive).
